Results reported in PubChem BioAssay (Tox21).
The source made the active and inactive calls. Calls come from the whole dose curve; as a rule, active = well fitted curve in the direction sought with a large enough effect in the repeat runs; inconclusive = weak or mixed curves; inactive = flat fitted curve, though single readings scatter.

assay: qHTS assay to test for compound auto fluorescence at 590 nm (red) in HEK293 cell free culture (AID 720683); settings: cell-free medium autofluorescence, Ex540/Em590 red; series mostly up to 91.3 µM; fluorescence, % of fluorescent control: at the top concentration
Outline: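 Tox21 10K library compounds were pinned into cell-free DMEM with 10% FBS and fluorescence was read at excitation 540 nm. Activity is expressed as Rose Bengal sodium equivalency.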
% is set by controls: 0 for no effect and ±100 for the full control effect.

| Compound | fluorescence, % of fluorescent control |
| --- | --- |
| COc1cccc(Br)c1 | 0.0817% (inactive) |
| C1CCCCCCCCCCC1 | -0.0432% [at 18.6 µM] (inactive) |
| CC/C=C\CCCCO | 0.0209% (inactive) |
| OCCCCCCO | 0.0324% [at 95.7 µM] (inactive) |

assay: qHTS assay to test for compound auto fluorescence at 590 nm (red) in HepG2 cell free culture (AID 720684); settings: cell-free medium autofluorescence, red 540/590 nm; series mostly up to 91.3 µM; fluorescence, % of Rose Bengal: at the top concentration
Outline: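 Red fluorescence (540 nm excitation, 590 nm emission) was measured after compound transfer into cell-free MEM supplemented with 10% FBS. Values are equivalencies against Rose Bengal sodium.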

| Compound | fluorescence, % of Rose Bengal | outcome |
| --- | --- | --- |
| C#CC(O)C(CC)CCCC (stereo unspecified) | 0.0386% (inactive) | – |
| C=C(C)C(=O)NCCC[N+](C)(C)C | -0.112% (inactive) | – |
| Cc1ccc(Nc2ccc(O)c3c2C(=O)c2ccccc2C3=O)cc1 | 0.0108% (inactive) | – |
| CCCCCOC(=O)Nc1nc(=O)n([C@@H]2O[C@H](C)[C@@H](O)[C@H]2O)cc1F | -0.057% [at 46 µM] (inactive) | – |
| COc1cc(C)cc(O)c1 | -0.0513% (inactive) | – |
| CCCCCCOC(=O)CC(CC(=O)OCCCCCC)(OC(=O)CCC)C(=O)OCCCCCC | 0.0058% (inactive) | – |
| N#CCc1ccccc1[N+](=O)[O-] | -0.118% (inactive) | – |
| CN(C)N=Nc1ccccc1 | 0.0092% (inactive) | – |
| C(=C(c1ccccc1)c1ccccc1)c1ccccc1 | -0.0413% (inactive) | – |
| C=C(C)C(=O)OCCCCCCCCCCCCCCCCCC | -0.0496% [at 18.6 µM] (inactive) | – |
| CCCCNc1ccccc1 | 0.158% (inactive) | – |
| COC(=O)[C@H]1[C@H]2C[C@@H]3c4[nH]c5cc(OC)ccc5c4CCN3C[C@H]2C[C@@H](OC(=O)COc2ccc(OC)cc2)[C@@H]1OC | 0.0375% [at 46 µM] (inactive) | – |
| Nc1cc(N)cc(C(=O)O)c1 | -0.487% (inactive) | – |
| COc1cccc(Br)c1 | -0.0041% (inactive) | – |
| C1CCCCCCCCCCC1 | -0.141% [at 18.6 µM] (inactive) | – |
| CC(O)CN(CCCN(C)C)CCCN(C)C (stereo unspecified) | -0.243% (inactive) | – |
| CCCC(=O)O[C@]1(C(=O)CCl)[C@@H](C)C[C@H]2[C@@H]3CCC4=CC(=O)C=C[C@]4(C)[C@@]3(F)C(=O)C[C@@]21C | 0.0175% [at 46 µM] (inactive) | – |
| CC(C)=CC(=O)O | -0.0333% (inactive) | – |

| Compound | fluorescence, % of Rose Bengal | outcome |
| --- | --- | --- |
| CC/C=C\CCCCO | -0.0529% (inactive) | – |
| CC(C)(O)C(=O)c1ccc(OCCO)cc1 | -0.0661% (inactive) | – |
| NC(=O)CCCCC1CCSS1 (stereo unspecified) | -0.0445% [at 46 µM] (inactive) | – |
| COC(=O)CCCCCCCCC(=O)OC | -0.0732% (inactive) | – |
| CN(C)C(=O)C(CCN1CCC(O)(c2ccc(Cl)cc2)CC1)(c1ccccc1)c1ccccc1 | -0.0273% [at 46 µM] (inactive) | – |
| Cc1nccn1CC1CCc2c(c3ccccc3n2C)C1=O (stereo unspecified) | – | inactive |
| CCC(=O)c1cccc(Cl)c1 | 0.209% [at 95.7 µM] (inactive) | – |
| C=CCn1c(=O)n([C@@H]2O[C@H](CO)[C@@H](O)[C@H]2O)c2nc(N)[nH]c(=O)c21 | 0.105% [at 46 µM] (inactive) | – |
| Fc1ccccc1-c1ccccc1 | 0.0962% [at 95.7 µM] (inactive) | – |
| OC1OC[C@@H](O)[C@H](O)[C@H]1O (stereo partly specified) | -0.136% (inactive) | – |
| NC(=S)Nc1cccc2ccccc12 | -0.172% [at 3.72 µM] (inactive) | – |
| OCCCCCCO | -0.29% [at 95.7 µM] (inactive) | – |
| CCCOc1ccccc1-c1nc2n[nH]nc2c(=O)[nH]1 | -0.108% [at 46 µM] (inactive) | – |
| OCC(CO)(CO)COCC(CO)(CO)CO | 0.0553% (inactive) | – |
| CC12CCC(CC1=O)C2(C)C (stereo unspecified) | 0.0867% (inactive) | – |
| O=S(=O)(c1cccc2cnccc12)N1CCCNCC1 | 0.0212% [at 46 µM] (inactive) | – |
| CNc1ncnc2nc[nH]c12 | 0.0108% [at 95.7 µM] (inactive) | – |
| COc1ccc(N=[N+]([O-])c2ccc(OC)cc2)cc1 | -0.0514% (inactive) | – |

assay: qHTS assay to test for compound auto fluorescence at 460 nm (blue) in HepG2 cell free culture (AID 720685); settings: Cell-free culture medium, blue autofluorescence 405/460 nm; series mostly up to 91.3 µM; fluorescence, % of fluorescent control: at the top concentration
Outline: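 Compound (23 nL) or DMSO pinned into cell-free MEM with 10% FBS; blue fluorescence read at 405/460 nm excitation/emission, expressed as auto-fluorescence equivalency to triamterene.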

| Compound | fluorescence, % of fluorescent control | Potency |
| --- | --- | --- |
| C#CC(O)C(CC)CCCC (stereo unspecified) | 1.23% (inactive) | – |
| C=C(C)C(=O)NCCC[N+](C)(C)C | 0.019% (inactive) | – |
| Cc1ccc(Nc2ccc(O)c3c2C(=O)c2ccccc2C3=O)cc1 | -0.066% (inactive) | – |
| CCCCCOC(=O)Nc1nc(=O)n([C@@H]2O[C@H](C)[C@@H](O)[C@H]2O)cc1F | 0.0117% [at 46 µM] (inactive) | – |
| COc1cc(C)cc(O)c1 | -0.0348% (inactive) | – |
| CCCCCCOC(=O)CC(CC(=O)OCCCCCC)(OC(=O)CCC)C(=O)OCCCCCC | 0.0481% (inactive) | – |
| N#CCc1ccccc1[N+](=O)[O-] | 0.0083% (inactive) | – |
| CN(C)N=Nc1ccccc1 | -0.006% (inactive) | – |
| C(=C(c1ccccc1)c1ccccc1)c1ccccc1 | 0.0281% (inactive) | – |
| C=C(C)C(=O)OCCCCCCCCCCCCCCCCCC | -0.0261% [at 18.6 µM] (inactive) | – |
| CCCCNc1ccccc1 | -0.0498% (inactive) | – |
| COC(=O)[C@H]1[C@H]2C[C@@H]3c4[nH]c5cc(OC)ccc5c4CCN3C[C@H]2C[C@@H](OC(=O)COc2ccc(OC)cc2)[C@@H]1OC | 1.43% [at 46 µM] (inactive) | – |
| Nc1cc(N)cc(C(=O)O)c1 | 1.41% (inactive) | – |
| COc1cccc(Br)c1 | 0.0135% (inactive) | – |
| C1CCCCCCCCCCC1 | -0.102% [at 18.6 µM] (inactive) | – |
| CC(O)CN(CCCN(C)C)CCCN(C)C (stereo unspecified) | 0.0178% (inactive) | – |
| CCCC(=O)O[C@]1(C(=O)CCl)[C@@H](C)C[C@H]2[C@@H]3CCC4=CC(=O)C=C[C@]4(C)[C@@]3(F)C(=O)C[C@@]21C | 0.048% [at 46 µM] (inactive) | – |
| CC(C)=CC(=O)O | -0.0147% (inactive) | – |

| Compound | fluorescence, % of fluorescent control | Potency |
| --- | --- | --- |
| CC/C=C\CCCCO | 0.0431% (inactive) | – |
| CC(C)(O)C(=O)c1ccc(OCCO)cc1 | -0.0041% (inactive) | – |
| NC(=O)CCCCC1CCSS1 (stereo unspecified) | -0.0522% [at 46 µM] (inactive) | – |
| COC(=O)CCCCCCCCC(=O)OC | 0.0407% (inactive) | – |
| CN(C)C(=O)C(CCN1CCC(O)(c2ccc(Cl)cc2)CC1)(c1ccccc1)c1ccccc1 | 0.213% [at 46 µM] (inactive) | – |
| Cc1nccn1CC1CCc2c(c3ccccc3n2C)C1=O (stereo unspecified) | – | inactive |
| CCC(=O)c1cccc(Cl)c1 | 0.02% [at 95.7 µM] (inactive) | – |
| C=CCn1c(=O)n([C@@H]2O[C@H](CO)[C@@H](O)[C@H]2O)c2nc(N)[nH]c(=O)c21 | 0.0525% [at 46 µM] (inactive) | – |
| Fc1ccccc1-c1ccccc1 | -0.12% [at 95.7 µM] (inactive) | – |
| OC1OC[C@@H](O)[C@H](O)[C@H]1O (stereo partly specified) | 0.0002% (inactive) | – |
| NC(=S)Nc1cccc2ccccc12 | 0.0279% [at 3.72 µM] (inactive) | – |
| OCCCCCCO | -0.0018% [at 95.7 µM] (inactive) | – |
| CCCOc1ccccc1-c1nc2n[nH]nc2c(=O)[nH]1 | 0.0451% [at 46 µM] (inactive) | – |
| OCC(CO)(CO)COCC(CO)(CO)CO | -0.0182% (inactive) | – |
| CC12CCC(CC1=O)C2(C)C (stereo unspecified) | 0.0539% (inactive) | – |
| O=S(=O)(c1cccc2cnccc12)N1CCCNCC1 | -0.0357% [at 46 µM] (inactive) | – |
| CNc1ncnc2nc[nH]c12 | -0.115% [at 95.7 µM] (inactive) | – |
| COc1ccc(N=[N+]([O-])c2ccc(OC)cc2)cc1 | 0.0007% (inactive) | – |
